Experimental findings from PubChem BioAssay AID720697 (Broad Institute, 2013) are described below.

Results with a measured potency or affinity are listed apart. Records with an inconclusive call do not appear. Calls of active or inactive are those of the source.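 The calls were made as follows: active = signal loss with fitted half-maximal concentration at or below twice the top valid tested dose in every test run; inconclusive = runs disagree, flat 30 to 70% signal loss, or poor fit; inactive = all runs flat, opposite direction, or potency beyond limit.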

The nature of this assay: general mammalian cell viability loss – inhibitor set, cherry-pick, set 2, cytotoxicity control for miR-122 modulator project, dose response (AID 720697).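 Also: 0% = median of neutral control wells and -100% = MG132 positive control wells.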 The settings on record: HEK293T viability, CellTiter-Glo luminescence, 48 h; series mostly up to 26 µM.
Turning to `COc1ccc(OC)c(Nc2cc(C)nc3ccc(C)cc23)c1`, the activity change, negative = cytotoxicity was -30% [at 6 µM] (inactive).

As to `C[C@@H]1CN([C@@H](C)CO)S(=O)(=O)c2ccc(C#CC3(O)CCCC3)cc2O[C@@H]1CN(C)C(=O)c1cccnc1`, the outcome was inactive.

In the case of `CNC(=O)C[C@H]1CC[C@@H]2[C@@H](COc3ccc(NC(=O)Nc4ccc(Cl)cc4)cc3C(=O)N2C)O1`, the result was inactive.

Consider `O=C(Nc1nc(-c2cc3ccccc3o2)cs1)c1ccc(S(=O)(=O)N2CCCC2)cc1`, for which the call was inactive.

Take `COc1ccc(C(=O)N2C[C@H]3[C@@H](c4ccccc42)[C@@H](CO)N3C(=O)Cc2ccccn2)cc1`: the result was inactive.

On to `Cc1cc(C)cc(NC(=O)c2ccc(CSc3nnc(C)s3)cc2)c1`, for which the outcome was inactive.

As to `CNC(=O)C[C@@H]1CC[C@H]2[C@@H](COc3ccc(NC(=O)c4ccc(C(F)(F)F)cc4)cc3C(=O)N2C)O1`, the molecule was classed as inactive.

Take `Cc1nnc(NC(=O)CSc2nc(C(C)C)nc3sc(C)c(C)c23)s1`: the outcome was inactive.

Consider `C/C=C/c1ccc([C@H]2[C@@H](CO)N(Cc3ccccn3)[C@@H]2CNC(=O)CC)cc1`, for which the result was inactive.

For `CN(C[C@H]1N[C@@H](CO)[C@@H]1c1ccc(C2=CCCC2)cc1)C(=O)c1ccc(F)cc1`, the molecule was called inactive.

With `CCCNC(=O)C[C@@H]1CC[C@H]2[C@@H](COc3ccc(NC(=O)c4ccc(C(F)(F)F)cc4)cc3C(=O)N2C)O1`, the outcome was inactive.

Take `COc1cccc(-c2ccc3c(c2)O[C@H](CN(C)C(=O)C2CCOCC2)[C@H](C)CN([C@H](C)CO)S3(=O)=O)c1`: the result was inactive.

Take `CCN(C[C@@H]1N[C@@H](CO)[C@H]1c1ccc(-c2cccc(F)c2)cc1)C(=O)CN(C)C`: the molecule was classed as inactive.

In the case of `CO[C@H]1CN(C)C(=O)c2cc(NC(C)=O)ccc2OC[C@@H](C)N(C(=O)c2ccccn2)C[C@H]1C`, the molecule was classed as inactive.

With `CO[C@@H]1CN(C)C(=O)c2ccc(NS(C)(=O)=O)cc2OC[C@H](C)N(C(=O)CN(C)C)C[C@@H]1C`, the outcome was inactive.

As for `COC(=O)C[C@H]1CC[C@H]2[C@H](COc3ccc(NC(=O)c4cccc(F)c4)cc3C(=O)N2C)O1`, the molecule was classed as inactive.

With `CO[C@H]1CN(C)C(=O)c2cc(NC(=O)c3cccc(Oc4ccccc4)c3)ccc2OC[C@@H](C)NC[C@H]1C`, the outcome was inactive.

In the case of `O=C(Nc1ccc(Cl)cc1)N1C[C@H]2[C@@H](c3ccccc31)[C@H](CO)N2CC1CCCCC1`, the result was inactive.

As to `C[C@H]1CCCCO[C@H](CN(C)Cc2ccc3c(c2)OCO3)[C@@H](C)CN([C@@H](C)CO)C(=O)c2cc(NC(=O)Nc3cccc4ccccc34)ccc2O1`, the result was inactive.

On to `CC(C)C(=O)Nc1ccc2c(c1)C(=O)N(C)[C@H]1CC[C@H](CC(=O)Nc3cccc(F)c3)O[C@@H]1CO2`, for which the molecule was called inactive.

Regarding `O=C(C1CC1)N(CCN(C(=O)C1CC1)c1ccccc1)c1ccccc1`, the molecule was called inactive.

As for `CN1C(=O)c2cc(NC(=O)Cc3ccccc3)ccc2OC[C@@H]2O[C@@H](CC(=O)NCc3ccc(Cl)cc3)CC[C@H]21`, the call was inactive.

In the case of `Cc1nn(C)cc1NC(=O)C[C@H]1CC[C@@H]2[C@H](COc3ccc(NC(=O)Nc4cccc(Cl)c4)cc3C(=O)N2C)O1`, the result was inactive.

As for `CCN(C[C@H]1N[C@@H](CO)[C@@H]1c1ccc(C2=CCCC2)cc1)C(=O)c1ccncc1`, the molecule was classed as inactive.

Consider `CCCNC(=O)C[C@H]1CC[C@@H]2[C@@H](COc3ccc(NC(=O)c4ccc5c(c4)OCO5)cc3C(=O)N2C)O1`, for which the molecule was classed as inactive.

For the molecule `COC(=O)C[C@H]1CC[C@H]2[C@H](COc3ccc(NS(=O)(=O)c4ccc(F)cc4)cc3C(=O)N2C)O1`, the molecule was called inactive.

Turning to `COCC(=O)N(C)C[C@H]1Oc2cc(C#Cc3cccnc3)ccc2S(=O)(=O)N([C@@H](C)CO)C[C@@H]1C`, the molecule was classed as inactive.
